Data from PubChem BioAssay AID1159580 (chemical genetic matrix, 2015).
Screen size: about 5,500 compounds; about 2,000 (36%) were called active. About 18% were inconclusive and are not listed. Cut-off read from the data, not from the text of the source: active = normalized growth mostly below about 0.91 (no sharp cut-off); inconclusive = no clear call, values can overlap the other calls; inactive = mostly above about 0.92. The list shows a part of the results.

Assay: chemical genetic growth profiling, strain panel (AID 1159580);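 note: tested at 20 µM; growth read once vehicle control cultures reached saturation at 30 °C; 1 = growth at the plate median or of vehicle wells; lower values mean less growth of the strain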
Settings: growth OD

Measured: normalized growth

COc1cc2c(cc1OC)C1(O)C(=O)c3ccc(O)c(C(=O)O)c3OC1CO2 (stereo not drawn)
inactive: S. cerevisiae deletion strains, locus YKL009W, strain mrt4, stronger effect = lower value 1.06 | S. cerevisiae deletion strains, locus YKL068W, stronger effect = lower value 0.983 | S. cerevisiae deletion strains, locus YKL085W, strain MDH1 (second series), stronger effect = lower value 0.975 | S. cerevisiae deletion strains, locus YKL085W, strain MDH1, stronger effect = lower value 0.975 | S. cerevisiae deletion strains, locus YKL160W, strain elf1, stronger effect = lower value 0.984 | S. cerevisiae deletion strains, locus YKL190W, strain CNB1, stronger effect = lower value 0.991 | S. cerevisiae deletion strains, locus YKR001C, strain vps1, stronger effect = lower value 1.01 | S. cerevisiae deletion strains, locus YKR026C, strain gcn3, stronger effect = lower value 0.99 | S. cerevisiae deletion strains, locus YKR091W, strain srl3, stronger effect = lower value 0.992 | S. cerevisiae deletion strains, locus YLL001W, strain dnm1, stronger effect = lower value 1 | S. cerevisiae deletion strains, locus YLL026W, stronger effect = lower value 0.993 | S. cerevisiae deletion strains, locus YLL041C, strain sdh2, stronger effect = lower value 0.998 | S. cerevisiae deletion strains, locus YLR027C, strain aat2, stronger effect = lower value 0.998 | S. cerevisiae deletion strains, locus YLR039C, strain RIC1, stronger effect = lower value 1.08 | S. cerevisiae deletion strains, locus YLR058C, strain SHM2, stronger effect = lower value 1.01 | S. cerevisiae deletion strains, locus YLR102C, strain apc9, stronger effect = lower value 0.975 | S. cerevisiae deletion strains, locus YLR113W, strain HOG1, stronger effect = lower value 0.982 | S. cerevisiae deletion strains, locus YLR221C, strain rsa3, stronger effect = lower value 1.02 | S. cerevisiae deletion strains, locus YLR258W, strain gsy2, stronger effect = lower value 0.99 | S. cerevisiae deletion strains, locus YLR262C, strain YPT6 (second series), stronger effect = lower value 1.02 | S. cerevisiae deletion strains, locus YLR262C, strain YPT6, stronger effect = lower value 1.08 | S. cerevisiae deletion strains, locus YLR268W, strain sec22, stronger effect = lower value 1.02 | S. cerevisiae deletion strains, locus YLR320W, strain mms22, stronger effect = lower value 1.01 | S. cerevisiae deletion strains, locus YLR330W, strain CHS5, stronger effect = lower value 1 | S. cerevisiae deletion strains, locus YLR342W, strain FKS1, stronger effect = lower value 1.02 | S. cerevisiae deletion strains, locus YLR357W, strain rsc2, stronger effect = lower value 0.987 | S. cerevisiae deletion strains, locus YLR370C, strain arc18, stronger effect = lower value 0.988 | S. cerevisiae deletion strains, locus YLR371W, strain rom2, stronger effect = lower value 1 | S. cerevisiae deletion strains, locus YLR384C, strain iki3, stronger effect = lower value 0.985 | S. cerevisiae deletion strains, locus YLR418C, strain cdc73, stronger effect = lower value 1 | S. cerevisiae deletion strains, locus YML016C, strain PPZ1, stronger effect = lower value 1.01 | S. cerevisiae deletion strains, locus YML032C, strain rad52, stronger effect = lower value 1.01 | S. cerevisiae deletion strains, locus YML120C, strain ndi1, stronger effect = lower value 1 | S. cerevisiae deletion strains, locus YML124C, strain tub3, stronger effect = lower value 0.99 | S. cerevisiae deletion strains, locus YMR058W, strain fet3, stronger effect = lower value 0.995 | S. cerevisiae deletion strains, locus YMR078C, strain ctf18, stronger effect = lower value 0.992 | S. cerevisiae deletion strains, locus YMR125W, strain sto1, stronger effect = lower value 0.983 | S. cerevisiae deletion strains, locus YMR129W, stronger effect = lower value 0.987 | S. cerevisiae deletion strains, locus YMR205C, strain PFK2, stronger effect = lower value 1.02 | S. cerevisiae deletion strains, locus YMR223W, strain ubp8, stronger effect = lower value 0.98 | S. cerevisiae deletion strains, locus YMR231W, strain pep5, stronger effect = lower value 0.994 | S. cerevisiae deletion strains, locus YMR307W, strain GAS1, stronger effect = lower value 1.18 | S. cerevisiae deletion strains, locus YNL067W, strain RPL9B, stronger effect = lower value 0.977 | S. cerevisiae deletion strains, locus YNL071W, strain lat1, stronger effect = lower value 0.991 | S. cerevisiae deletion strains, locus YNL128W, strain TEP1, stronger effect = lower value 1 | S. cerevisiae deletion strains, locus YNL153C, strain GIM3, stronger effect = lower value 0.991 | S. cerevisiae deletion strains, locus YNL183C, strain NPR1, stronger effect = lower value 0.94 | S. cerevisiae deletion strains, locus YNL209W, strain ssb2, stronger effect = lower value 0.989 | S. cerevisiae deletion strains, locus YNL233W, strain BNI4, stronger effect = lower value 0.996 | S. cerevisiae deletion strains, locus YNL248C, strain rpa49, stronger effect = lower value 0.974 | S. cerevisiae deletion strains, locus YNL250W, strain rad50, stronger effect = lower value 0.968 | S. cerevisiae deletion strains, locus YNL271C, strain bni1, stronger effect = lower value 0.99 | S. cerevisiae deletion strains, locus YNL298W, strain CLA4, stronger effect = lower value 0.985 | S. cerevisiae deletion strains, locus YNL307C, strain MCK1, stronger effect = lower value 0.984 | S. cerevisiae deletion strains, locus YNL322C, strain KRE1 (second series), stronger effect = lower value 1.01 | S. cerevisiae deletion strains, locus YNL322C, strain KRE1, stronger effect = lower value 0.988 | S. cerevisiae deletion strains, locus YNR049C, strain mso1, stronger effect = lower value 0.996 | S. cerevisiae deletion strains, locus YNR052C, strain pop2, stronger effect = lower value 0.999 | S. cerevisiae deletion strains, locus YOL006C, strain TOP1, stronger effect = lower value 1.38 | S. cerevisiae deletion strains, locus YOL012C, strain htz1 0.856 | S. cerevisiae deletion strains, locus YOL147C, strain pex11, stronger effect = lower value 0.995 | S. cerevisiae deletion strains, locus YOR001W, strain rrp6, stronger effect = lower value 1.02 | S. cerevisiae deletion strains, locus YOR061W, strain CKA2, stronger effect = lower value 1.05 | S. cerevisiae deletion strains, locus YOR069W, strain VPS5, stronger effect = lower value 0.989 | S. cerevisiae deletion strains, locus YOR070C, strain gyp1, stronger effect = lower value 0.984 | S. cerevisiae deletion strains, locus YOR080W, strain dia2, stronger effect = lower value 0.998 | S. cerevisiae deletion strains, locus YOR083W, strain WHI5, stronger effect = lower value 0.999 | S. cerevisiae deletion strains, locus YOR106W, strain vam3, stronger effect = lower value 0.997 | S. cerevisiae deletion strains, locus YOR136W, strain idh2, stronger effect = lower value 1 | S. cerevisiae deletion strains, locus YOR144C, strain elg1, stronger effect = lower value 0.994 | S. cerevisiae deletion strains, locus YOR184W, strain ser1, stronger effect = lower value 1.07 | S. cerevisiae deletion strains, locus YOR231W, strain MKK1, stronger effect = lower value 0.989 | S. cerevisiae deletion strains, locus YOR265W, strain rbl2, stronger effect = lower value 1.01 | S. cerevisiae deletion strains, locus YOR270C, strain vph1, stronger effect = lower value 1.01 | S. cerevisiae deletion strains, locus YOR290C, strain snf2, stronger effect = lower value 0.978 | S. cerevisiae deletion strains, locus YOR316C, strain cot1, stronger effect = lower value 0.976 | S. cerevisiae deletion strains, locus YPL051W, strain arl3, stronger effect = lower value 0.982 | S. cerevisiae deletion strains, locus YPL078C, strain atp4, stronger effect = lower value 0.98 | S. cerevisiae deletion strains, locus YPL106C, strain sse1, stronger effect = lower value 0.991 | S. cerevisiae deletion strains, locus YPL240C, strain hsp82, stronger effect = lower value 0.977 | S. cerevisiae deletion strains, locus YPL241C, strain CIN2, stronger effect = lower value 0.983 | S. cerevisiae deletion strains, locus YPL256C, strain CLN2, stronger effect = lower value 0.95 | S. cerevisiae deletion strains, locus YPR119W, strain clb2, stronger effect = lower value 0.973 | S. cerevisiae deletion strains, locus YPR141C, strain kar3, stronger effect = lower value 0.96 | S. cerevisiae deletion strains, locus YPR163C, strain tif3, stronger effect = lower value 0.997 | S. cerevisiae deletion strains, locus YPR167C, strain met16, stronger effect = lower value 1 | S. cerevisiae deletion strains, strain wtn01, stronger effect = lower value 1.03 | S. cerevisiae strains, strain wild type, stronger effect = lower value 1.04
